Test results as given in PubChem BioAssay.
Calls of active or inactive are those of the source.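 How the source made its calls, unless noted: active means at least 20% inhibition of 6-phosphogluconate dehydrogenase activity; inactive means the rest.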

Columns and labels:
[1] = target: 6-phosphogluconate dehydrogenase, decarboxylating (Homo sapiens) (UniProt P52209); test: inhibition of human phosphogluconate dehydrogenase – biochemical, recombinant enzyme, NADPH absorbance, primary screen (AID 1159550); conditions: recombinant 6PGD, NADPH absorbance 341 nm; at 10 µM; stronger effect = higher value
[2] = EMT-state selective cytotoxicity in co-culture – imaging, PC-3E GFP, TEM4-18 mCherry, primary screen (AID 1345086;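 active means compounds killing one labelled cell type while sparing the other, by normalised counts and ratio limits, not self-fluorescent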;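 on all read-outs here: cells exposed to compound for 72 h before imaging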;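 on red/green cell ratio (normalised): normalised mesenchymal count divided by normalised epithelial count so high means epithelial killing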); conditions: PC-3E GFP / TEM4-18 mCherry co-culture, imaging cell counts, at 1 µM; for red/green cell ratio (normalised): actives lie on both sides, counts scaled to control wells, 1 = unselective
[3] = target: Mitogen-activated protein kinase 7 (Homo sapiens) (UniProt Q13164); test: Gal4-ERK5 driven luciferase induction – cell-based, HTS, primary screen (AID 1508626;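 active means luciferase signal above three times the same-plate solvent-only control wells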;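 further: luciferase driven by Gal4-ERK5 fusion binding five Gal4 sites before minimal TATA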); conditions: HeLa Gal4-ERK5 transactivation, 18 h, at 5 µM, stronger effect = higher value
[4] = measured here: epithelial PC-3E GFP cell survival
[5] = measured here: mesenchymal TEM4-18 mCherry cell survival

Chain of 6-phosphogluconate dehydrogenase, decarboxylating (Homo sapiens) (P52209 whole entry, looked up): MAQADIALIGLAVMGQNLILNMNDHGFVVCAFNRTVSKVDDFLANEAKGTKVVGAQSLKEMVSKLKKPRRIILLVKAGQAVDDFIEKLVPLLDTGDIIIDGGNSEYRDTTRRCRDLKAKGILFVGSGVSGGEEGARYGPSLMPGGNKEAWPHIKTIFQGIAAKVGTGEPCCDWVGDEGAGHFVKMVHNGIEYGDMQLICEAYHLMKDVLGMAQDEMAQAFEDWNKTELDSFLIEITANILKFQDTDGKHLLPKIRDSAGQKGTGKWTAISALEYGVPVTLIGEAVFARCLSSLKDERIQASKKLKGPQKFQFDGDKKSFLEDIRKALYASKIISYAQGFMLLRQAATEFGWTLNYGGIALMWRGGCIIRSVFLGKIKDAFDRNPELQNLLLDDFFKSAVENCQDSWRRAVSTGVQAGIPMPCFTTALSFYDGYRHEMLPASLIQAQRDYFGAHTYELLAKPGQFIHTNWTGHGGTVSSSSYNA
Chain of Mitogen-activated protein kinase 7 (Homo sapiens) (Q13164 whole entry, looked up, the tested form may be a part): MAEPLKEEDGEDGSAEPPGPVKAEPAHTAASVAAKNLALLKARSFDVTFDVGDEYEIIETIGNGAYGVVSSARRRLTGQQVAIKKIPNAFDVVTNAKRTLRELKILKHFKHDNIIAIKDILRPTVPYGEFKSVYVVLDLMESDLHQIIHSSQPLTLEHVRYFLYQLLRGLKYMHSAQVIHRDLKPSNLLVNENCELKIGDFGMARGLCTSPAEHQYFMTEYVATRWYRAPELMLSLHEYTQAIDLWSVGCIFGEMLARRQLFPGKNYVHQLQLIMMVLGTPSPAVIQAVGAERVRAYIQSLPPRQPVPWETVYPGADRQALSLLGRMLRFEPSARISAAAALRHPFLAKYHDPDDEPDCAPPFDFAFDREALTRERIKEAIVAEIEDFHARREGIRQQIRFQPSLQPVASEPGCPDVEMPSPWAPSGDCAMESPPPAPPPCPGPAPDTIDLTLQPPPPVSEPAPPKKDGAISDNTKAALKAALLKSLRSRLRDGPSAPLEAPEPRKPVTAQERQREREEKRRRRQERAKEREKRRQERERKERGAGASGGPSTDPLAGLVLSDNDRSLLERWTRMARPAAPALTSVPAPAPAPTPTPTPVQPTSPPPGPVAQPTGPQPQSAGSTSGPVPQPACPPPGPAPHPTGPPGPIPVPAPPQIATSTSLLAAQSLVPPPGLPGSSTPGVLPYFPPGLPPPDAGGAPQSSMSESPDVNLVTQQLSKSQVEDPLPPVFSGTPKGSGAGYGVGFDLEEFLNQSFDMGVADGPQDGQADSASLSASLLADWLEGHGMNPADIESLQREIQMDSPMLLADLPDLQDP

COc1ccc(-c2coc3c(OC)c(OC)cc(O)c3c2=O)cc1
inhibition [1]: -3.95% (inactive) | red/green cell ratio (normalised) [2]: 1.01 (inactive) | normalised cell number [2, 4]: 1.18 | normalised cell number [2, 5]: 1.19 | luciferase signal [3]: 56 AU (inactive)

CC(=O)O[C@H]1C[C@@H](OC(C)=O)C(C)(C)C2CC(=O)[C@]3(C)C(CC[C@@]4(C)[C@H](C(=O)O)OC(=O)C5OC543)[C@]21C (stereo not given in full)
inhibition [1]: 1.04% (inactive) | red/green cell ratio (normalised) [2]: 1 (inactive) | normalised cell number [2, 4]: 0.99 | normalised cell number [2, 5]: 0.99 | luciferase signal [3]: 120 AU (inactive)

COc1c(-c2coc3cc4c(cc3c2=O)CC(O)C(C)(C)O4)ccc2c1C=CC(C)(C)O2 (stereo not given)
inhibition [1]: -4.11% (inactive) | red/green cell ratio (normalised) [2]: 0.82 (inactive) | normalised cell number [2, 4]: 1.08 | normalised cell number [2, 5]: 0.88 | luciferase signal [3]: 24 AU (inactive)

COC(=O)[C@@]1(C)CCC[C@]2(C)c3ccc(O)c(C(C)C)c3CCC12 (stereo not given in full)
inhibition [1]: -0.875% (inactive) | red/green cell ratio (normalised) [2]: 1.1 (inactive) | normalised cell number [2, 4]: 0.97 | normalised cell number [2, 5]: 1.07 | luciferase signal [3]: 52 AU (inactive)

C=CC(C)(O)CC/C=C(\C)CCC=C(C)C (stereo not given)
inhibition [1]: -3.52% (inactive) | red/green cell ratio (normalised) [2]: 1.02 (inactive) | normalised cell number [2, 4]: 0.95 | normalised cell number [2, 5]: 0.98 | luciferase signal [3]: 68 AU (inactive)

Cc1ccc2c(c1)CC[C@H]1CC(=O)CC[C@]21C
inhibition [1]: -2.97% (inactive) | red/green cell ratio (normalised) [2]: 1.02 (inactive) | normalised cell number [2, 4]: 1.12 | normalised cell number [2, 5]: 1.14 | luciferase signal [3]: 16 AU (inactive)

O=c1c(-c2ccccc2)coc2cc(O)cc(O)c12
inhibition [1]: -1.41% (inactive) | red/green cell ratio (normalised) [2]: 0.93 (inactive) | normalised cell number [2, 4]: 1.2 | normalised cell number [2, 5]: 1.12 | luciferase signal [3]: 40 AU (inactive)

Cn1c(=O)[nH]c(=O)c2[nH]cnc21
inhibition [1]: 5.61% (inactive) | red/green cell ratio (normalised) [2]: 0.93 (inactive) | normalised cell number [2, 4]: 1.22 | normalised cell number [2, 5]: 1.13 | luciferase signal [3]: 52 AU (inactive)

CC(C)[C@@H]1CC[C@@H](C)CC1=O
inhibition [1]: 15.9% (inactive) | red/green cell ratio (normalised) [2]: 0.93 (inactive) | normalised cell number [2, 4]: 1.16 | normalised cell number [2, 5]: 1.08 | luciferase signal [3]: 52 AU (inactive)

COc1cc(O)c(C(=O)c2ccccc2)cc1O
inhibition [1]: -3.44% (inactive) | red/green cell ratio (normalised) [2]: 0.89 (inactive) | normalised cell number [2, 4]: 1.31 | normalised cell number [2, 5]: 1.17 | luciferase signal [3]: 48 AU (inactive)

N[C@@H](C(=O)O)[C@@H](O)[C@H](O)[C@H](O)CO
inhibition [1]: 9.87% (inactive) | red/green cell ratio (normalised) [2]: 1.16 (inactive) | normalised cell number [2, 4]: 1.02 | normalised cell number [2, 5]: 1.18 | luciferase signal [3]: 108 AU (inactive)

COC(=O)c1c(C)c2c(c(C)c1O)OC(=O)c1c(C)c(Cl)c(O)c(Cl)c1O2
inhibition [1]: 11.2% (inactive) | red/green cell ratio (normalised) [2]: 0.9 (inactive) | normalised cell number [2, 4]: 1.03 | normalised cell number [2, 5]: 0.93 | luciferase signal [3]: 128 AU (inactive)

CCNC(=O)CC[C@H](N)C(=O)O
inhibition [1]: 3.3% (inactive) | red/green cell ratio (normalised) [2]: 0.97 (inactive) | normalised cell number [2, 4]: 1.09 | normalised cell number [2, 5]: 1.06 | luciferase signal [3]: 164 AU (inactive)

CCOc1ccc(C(=O)c2ccc(OC)c(O)c2O)cc1
inhibition [1]: -3.36% (inactive) | red/green cell ratio (normalised) [2]: 0.9 (inactive) | normalised cell number [2, 4]: 0.9 | normalised cell number [2, 5]: 0.81 | luciferase signal [3]: 68 AU (inactive)

CC(C)=CCOc1cc2oc(=O)ccc2cc1O
inhibition [1]: 1.28% (inactive) | red/green cell ratio (normalised) [2]: 1.03 (inactive) | normalised cell number [2, 4]: 1.12 | normalised cell number [2, 5]: 1.16 | luciferase signal [3]: 36 AU (inactive)
